# Bioassay records from PubChem BioAssay.
# Rows were chosen to be rich in hits. Some 17% of all compounds tested hit in one or more screens of this group.
# DT40 TDP1 CPT = DT40-hTDP1 cell growth loss with CPT; AID 686979; hit rate 12% among 420,000; Potency, µM (doses to about 46.2 µM), for the others: at the top dose activity change, negative = growth inhibition, usual class: inhibitors; chicken DT40 Tdp1-/-;hTDP1 cells + 20 nM CPT, ATP luminescence, 48 h; further: on the % scale 0 is the no-effect control and ±100 the full control effect; nearly all actives have a fitted effect of over 55% in size
#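 Chicken DT40 Tdp1-/- cells stably complemented with human TDP1 were seeded at 400 cells/well in medium containing 20 nM camptothecin, exposed to pin-transferred compounds, and grown at 37 °C for at least 48 hr. Viability was read as ATP luminescence.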
# ClpP mod = qHTS Assay for Activators of ClpP; Potency, µM (series often up to 57.5 µM), for inactives: at the highest dose activity change, negative = active; ATP-dependent Clp protease proteolytic subunit (Bacillus subtilis (strain 168)), P80244; purified B. subtilis ClpP, FRET peptide cleavage, 20 min; hit rate 1.9% among 340,000; active means well fitted falling curve with a large enough effect; inconclusive means small, poorly fitted or top-dose-only effect; inactive means no such curve, though single readings can be large or run the other way; further: the source files actives as falling curves though it sought activators and does not explain the sign; nearly all actives have a fitted effect of over 65% in size
# Target sequence (P80244 whole entry, looked up): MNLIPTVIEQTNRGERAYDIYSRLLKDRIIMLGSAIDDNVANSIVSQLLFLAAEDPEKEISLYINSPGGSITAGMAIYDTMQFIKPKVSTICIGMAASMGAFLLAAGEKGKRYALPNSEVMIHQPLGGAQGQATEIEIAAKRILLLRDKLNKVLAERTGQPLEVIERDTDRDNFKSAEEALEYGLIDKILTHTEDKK
#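 Purified B. subtilis ClpP, 10 microg/mL final in Tris/HCl pH8 with KCl, BSA, glycerol and Tween-20, cleaved an Abz/nitrotyrosine-quenched decapeptide. Fluorescence (ex 320, em 430) was read at 0 and 20 min at room temperature. Delta was normalized to 5.8 microM ADEP and DMSO/no-enzyme controls.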
# TDP1 block = TDP1 (human) enzyme inhibition. recombinant TDP1, AlphaScreen DNA substrate cleavage. hit rate 0.28% among 350,000. Potency, µM (doses to about 130 µM), for the others: top-dose activity change, negative = inhibition, usual class: inhibitors. Q9NUW8; further: on the % scale 0 is the no-effect control and ±100 the full control effect; nearly all actives have a fitted effect of over 40% in size
#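 E. coli-derived human Tdp1, 1 nM final. Cpd preinc 15 min RT; substrate 15 nM final, 5 min RT; AS bead mix 10 ug/ml final, 10 min RT. Signal loss = tyrosine-FITC cleavage. No-enzyme wells = max signal.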
# DT40 TDP1 no CPT = qHTS for Inhibitors of human tyrosyl-DNA phosphodiesterase 1 (TDP1): qHTS in cells in absence of CPT | DT40 Tdp1-/- hTDP1 cells, no CPT, ATP luminescence, 48 h | Potency, µM (highest dose often 46.2 µM), inactives show at the highest dose activity change, negative = growth inhibition, usual class: inhibitors | hit rate 15% among 420,000 | AID 686978, 2013; further: on the % scale 0 is the no-effect control and ±100 the full control effect; nearly all actives have a fitted effect of over 55% in size
#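 Chicken DT40 Tdp1-/- cells stably complemented with human TDP1 were seeded at 400 cells/well with DMSO in place of 20 nM camptothecin. After compound pinning, cells grew at least 48 hr at 37 °C; viability read by CellTiter-Glo luminescence.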
# * = called active by the depositor; ? = inconclusive; . = no result shown; [ ] = remark or other dose. Unless noted, the call rests on the fitted dose curve; in most records, active means well fitted curve in the direction sought with a large enough effect; inconclusive means small, poorly fitted or top-dose-only effect, or another doubt; inactive means no such curve, though single readings can be large; an effect the other way counts as inactive or inconclusive. Potency means the concentration at half of the fitted maximal effect.
SMILES,DT40 TDP1 CPT,ClpP mod,TDP1 block,DT40 TDP1 no CPT
CCc1ccc(NC(=O)Cn2c(=O)n(Cc3ccccc3)c(=O)c3oc4ccccc4c32)cc1,?,-2.0%,7.7%,?
Cc1ccc(Cc2c(-c3cccc(Cl)c3)nc3c(C)cc(Br)cn23)cc1,14.6µM*,-3.9%,.,20.6µM*
COCCCNC(=O)C(=O)N/N=C/c1ccc(OCC(=O)Nc2cccc(Cl)c2C)c(OC)c1,-6.2%,60.5%,6.0%,7.8%
COc1ccc2oc(=O)c(C(=O)N3CCN(c4cc(Cl)ccc4Cl)CC3)cc2c1,.,-6.7%,5.8%,.
COc1ccc2cc(/C=C3\SC(=S)NC3=O)c(N3CCOCC3)nc2c1,?,-1.0%,5.5%,11.6µM*
Cc1ccc([C@H]2C[C@H](O)[C@@H](n3cc(-c4ccc(F)cc4)nn3)CN2Cc2cccs2)cc1,?,-2.8%,.,16.4µM*
O=C(Nc1cccc2ccccc12)c1ccc([N+](=O)[O-])o1,14.6µM*,1.5%,.,25.9µM*
Cc1ccc(C)c(NC(=O)CCC(=O)N2CCOc3ccccc32)c1,-3.3%,-4.9%,.,-15.9%
N#Cc1ccc(C23CC4(C2)[C@H](CN(CC2CCCCC2)[C@@H]4c2ccccc2)C3c2ccccc2)cc1 (stereo partly specified),?,-1.0%,8.1%,16.4µM*
O=C(Nc1ccc(C(=O)N2CCN(c3ccccc3)CC2)cc1)c1nsc2ccccc12,?,-1.1%,5.4%,?
CCOc1ccc2[nH]c3c(N4CCN(c5ccccn5)CC4)ncnc3c2c1,8.91µM*,28.2µM*,10.3%,15.8µM*
Cc1ccccc1CN1CC2=C(CCN(Cc3ccccc3)C2=O)N2CCN=C12,0.581µM*,-6.2%,.,1.3µM*
COc1ccc(C2/C=C\C(c3ccc(OC)cc3)N(Cc3ccc(F)cc3)C(=O)C(=O)N2Cc2ccc(F)cc2)cc1 (stereo unspecified),.,.,7.1%[96 µM],.
CCOC(=O)C1=CCN(S(=O)(=O)c2ccc(C)cc2)C1c1cccc(F)c1 (stereo unspecified),?,-2.1%,.,23.1µM*
OC(Br)C(O)C(O)N1CCCc2ccccc21 (stereo unspecified),-2.3%,-10.3%,.,-7.3%
CC[C@@]12C(=O)N(c3ccc(C)cc3)C(=O)N1[C@H](c1ccc(OC)cc1)[C@@H]1C(=O)N(C(C)(C)C)C(=O)[C@@H]12,12.6%,-0.5%,.,1.1%
COCCOC(=O)c1[nH]c2c(c1C)C(=O)CC(c1cc(OC)ccc1OC)C2 (stereo unspecified),2.91µM*,0.7%,7.6%,2.59µM*
CCCNc1nc(C)cc(-c2cc(C(=O)Nc3ccccc3)on2)n1,-29.0%,-19.5%,.,-17.1%
O=C(CN1Cc2ccccc2OC(c2ccsc2)C1)NCC1OCCc2ccccc21 (stereo unspecified),25.6%[9.04 µM],.,.,-31.1%
CC(C)c1onc(C(=O)N2CCC(C(N)=O)CC2)c1[N+](=O)[O-],-10.2%,1.5%,.,1.9%
O=C(c1ccccc1-c1ccccc1)N1CCN(c2ccccn2)CC1,3.26µM*,?,5.2%,2.59µM*
COc1ccc(OC)c(C2CC(=O)c3c([nH]c(C(=O)OC(C)C)c3C)C2)c1 (stereo unspecified),0.82µM*,2.2%,-1.0%,0.82µM*
Cc1ccc(S(=O)(=O)N(C)C)cc1-n1c(SCC(=O)Nc2ccc(F)cc2)nc2ccccc2c1=O,?,-5.8%,0.0%,?
COc1cccc(-n2c(=O)c3cc(OC)c(OC)cc3n(CC(=O)Nc3ccc(F)cc3)c2=O)c1,?,-13.6%,0.0%[12.3 µM],-13.0%
CCOc1ccccc1CNC(=O)C(CC)n1nc(C)c2c(C)n(-c3ccccc3)nc2c1=O (stereo unspecified),18.4µM*,-0.9%,5.6%,?
SMILES,DT40 TDP1 CPT,ClpP mod,TDP1 block,DT40 TDP1 no CPT
CCc1ccc(CNC(=O)CCCn2c(=O)c3cccn3c3cccnc32)cc1,16.4µM*,-16.6%,2.6%,?
Cc1ccc(NC(=O)CN(c2ccc(Cl)cc2)S(=O)(=O)c2cc([N+](=O)[O-])ccc2Cl)c(C)c1,?,.,2.7%,14.6µM*
CCOC(=O)c1c(NC(=O)CN2C(=O)NC3(CCCCCC3)C2=O)sc(C)c1-c1ccc(C)cc1,23.1µM*,-9.3%,8.0%,16.4µM*
CCCN1CCC(=O)N([C@H](COc2ccccc2)Cc2ccccc2)CC1,25.9µM*,1.0%,.,?
CCOC(=O)N1CC=C2C(C#N)=C(N)C(C#N)(C#N)[C@H](c3ccccc3OCC)[C@H]2C1,?,-17.0%,-7.1%,?
Cc1ccc(S(=O)(=O)N2CCN(Cc3cccc(F)c3)CC2)cc1,-5.6%,.,.,-22.8%
COc1cc2c(cc1NC(=O)Nc1cccc(C)c1)oc1ccccc12,?,28.2µM*,-7.0%,?
Cc1ccn2c(Nc3c(C)cccc3C)c(-c3ccc(Cl)s3)nc2c1,13µM*,?,0.0%[12.3 µM],18.4µM*
COc1ccccc1C1CC(=O)NC(C)=C1C(=O)OCC1CCCO1 (stereo unspecified),-18.5%,-2.6%,1.0%,-19.4%
CCCCNC(=O)CCC(=O)NNc1nc2ccccc2c2nc(-c3ccccc3)nn12,?,4.2%,11.6%,23.1µM*
Cc1cccc(C)c1OCc1cc(C(=O)N2CCC(c3ccncc3)CC2)no1,9.2µM*,0.8%,2.5%,5.17µM*
CO[C@H]1COC(=O)[C@H]2CCCN2C(=O)[C@@H](C)COC(=O)C/C=C\[C@@H]1C,.,.,16.4%[21 µM],.
CS(=O)(=O)N(CC(=O)O)Cc1cccc(CN(CC(=O)O)S(C)(=O)=O)c1,-1.4%,0.4%,.,3.5%
Cc1ccccc1OCCCn1c(-c2ccc(Cl)cc2)nc2ccccc2c1=O,-12.4%,-2.2%,.,-0.2%
Cc1cc(C)n(CCc2nc3c4ccccc4nc(N4CCN(c5ccccc5)CC4)n3n2)n1,2.91µM*,-5.2%,5.9%,3.26µM*
CC1=NN(C(=O)c2ccc(Cn3cc([N+](=O)[O-])cn3)cc2)C(O)(C(F)(F)F)C1 (stereo unspecified),1.84µM*,2.8%,2.6%,3.66µM*
CC(C)(C)OC(=O)N[C@H](C(=O)OC(C)(C)C)c1ccc2ccccc2c1,8.2µM*,-3.4%,0.0%,-26.6%
COc1ccccc1N(Cc1cc(=O)[nH]c2ccccc12)C(C)=O,6.2%,-8.8%,.,10.7%
Cc1ccc(-c2nnc(N3CC(C)OC(C)C3)c3ccccc23)cc1 (stereo unspecified),29.1µM*,.,7.1%,16.4µM*
CC(=O)N1c2ccc(S(=O)(=O)N3CCCC(C(=O)N4CCC(C)CC4)C3)cc2CC1C (stereo unspecified),20.6µM*,-4.1%,.,16.4µM*
C=CCc1ccccc1OCc1nc2ccccc2n1CC,?,-0.9%,-6.1%,23.1µM*
CCOC(=O)c1ccccc1Nc1nc2ccc(C)cc2n2nnnc12,?,-0.9%,0.0%,-18.0%
